Active and inactive are the calls of the source. How the source made its calls: active means hit-call score of the fitted dose curve at least 0.9, where 1 is the maximum; inactive means score below 0.9.
Key:
[1] = read-out: Matrix Metallopeptidase 9 (MMP9), MMP9 (gene 4318); assay: BSK_KF3CT_MMP9: BioMAP Diversity Plus: KF3CT Assay for Matrix Metallopeptidase 9 (MMP9) Biomarker Activity (AID 2283074); conditions: primary human keratinocytes with fibroblasts; actives raise or lower the signal;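 on AC50: MMP9 protein level quantified by ELISA in the co-culture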
How it was run: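 MMP-9 quantified by ELISA after 24 h chemical treatment of primary human skin keratinocyte/fibroblast co-cultures; gain or loss fitted against DMSO, with parallel SRB staining (0.1% SRB, 560 nm) for overt cytotoxicity.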

[2] = read-out: urokinase plasminogen activator (uPA), PLAU (gene 5328); assay: BSK_KF3CT_uPA: BioMAP Diversity Plus: KF3CT Assay for urokinase plasminogen activator (uPA) Biomarker Activity (AID 2283075); conditions: primary human keratinocytes with fibroblasts; actives raise or lower the signal
How it was run: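 ELISA read-out of uPA 24 h after dosing human skin keratinocytes co-cultured with foreskin fibroblasts. Signal change fitted both ways relative to DMSO; sulforhodamine B on parallel cultures marks overt cytotoxicity.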

CD40, CD40 (gene 958) [3] = assay: BSK_LPS_CD40: BioMAP Diversity Plus: LPS Assay for CD40 Biomarker Activity (AID 2283076); conditions: primary human HUVEC with PBMC; actives raise or lower the signal
How it was run: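 HUVEC plus PBMC co-culture stimulated with LPS; CD40 quantified by ELISA 24 h after compound dosing. Fitting was bidirectional relative to DMSO. SRB staining of parallel cultures flagged overt cytotoxicity.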

[4] = read-out: E-selectin (Homo sapiens) (UniProt P16581); assay: BSK_LPS_Eselectin: BioMAP Diversity Plus: LPS Assay for Eselectin Biomarker Activity (AID 2283077); conditions: primary human HUVEC with PBMC; actives raise or lower the signal
How it was run: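 Human umbilical vein endothelial cells co-cultured with PBMC under LPS stimulation; cell-surface E-selectin measured by ELISA 24 h after dosing. Change in either direction versus DMSO, with SRB total-protein staining in parallel cultures for cytotoxicity.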

[5] = read-out: Interleukin-8 (IL8), CXCL8 (gene 3576); assay: BSK_LPS_IL8: BioMAP Diversity Plus: LPS Assay for Interleukin-8 (IL8) Biomarker Activity (AID 2283078); conditions: primary human HUVEC with PBMC; actives raise or lower the signal
How it was run: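 Human umbilical vein endothelial cells co-cultured with PBMC, LPS-stimulated, exposed to compound for 24 h. IL-8 quantified by ELISA; fitted in both directions against DMSO, with SRB total-protein staining of parallel cultures for cytotoxicity.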

[6] = BSK_LPS_SRB: Viability Assessment in the BioMAP Diversity Plus: LPS Assay (AID 2283079); conditions: primary human HUVEC with PBMC;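 further: total protein by sulforhodamine B absorbance as a cytotoxicity measure; measured one day after compound addition; fitted in both directions against DMSO so loss or gain of signal counts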
How it was run: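 Co-culture of human umbilical vein endothelial cells and PBMC, read 24 h after dosing. Total protein by 0.1% SRB staining after 10% TCA fixation, absorbance at 560 nm; bidirectional fit against DMSO.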

[7] = read-out: Interleukin-1 alpha (IL1a), IL1A (gene 3552); assay: BSK_LPS_IL1a: BioMAP Diversity Plus: LPS Assay for Interleukin-1 alpha (IL1a) Biomarker Activity (AID 2283080); conditions: primary human HUVEC with PBMC; actives raise or lower the signal
How it was run: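 Human umbilical vein endothelial cells co-cultured with PBMC and stimulated with LPS; IL-1a measured by ELISA 24 h after dosing. Bidirectional fitting against DMSO; cytotoxicity checked by SRB staining in parallel cultures.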

[8] = read-out: Monocyte Chemoattractant Protein-1 (MCP1), CCL2 (gene 6347); assay: BSK_LPS_MCP1: BioMAP Diversity Plus: LPS Assay for Monocyte Chemoattractant Protein-1 (MCP1) Biomarker Activity (AID 2283081); conditions: primary human HUVEC with PBMC; actives raise or lower the signal
How it was run: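 Human umbilical vein endothelial cells co-cultured with PBMC, LPS-stimulated; secreted MCP-1 measured by ELISA 24 h after compound addition. Bidirectional curve fitting against DMSO baseline; SRB total-protein staining in parallel cultures for cytotoxicity.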

[9] = BSK_LPS_PGE2: BioMAP Diversity Plus: LPS Assay for Prostaglandin E2 (PGE2) Biomarker Activity (AID 2283082); conditions: primary human HUVEC with PBMC; actives raise or lower the signal
How it was run: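 Compounds were added to the LPS co-culture of endothelium and PBMC, and PGE2 was measured by ELISA after 24 h. Responses in either direction were fitted with DMSO as baseline.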

[10] = read-out: Macrophage colony-stimulating factor (MCSF), CSF1 (gene 1435); assay: BSK_LPS_MCSF: BioMAP Diversity Plus: LPS Assay for Macrophage colony-stimulating factor (MCSF) Biomarker Activity (AID 2283083); conditions: primary human HUVEC with PBMC; actives raise or lower the signal
How it was run: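 HUVEC–PBMC co-culture, M-CSF measured by ELISA 24 h after chemical dosing. Fitted in both directions relative to DMSO as negative control; overt cytotoxicity assessed by SRB total-protein staining in parallel cultures.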

[11] = read-out: Tissue Factor, F3 (gene 2152); assay: BSK_LPS_TissueFactor: BioMAP Diversity Plus: LPS Assay for Tissue Factor Biomarker Activity (AID 2283084); conditions: primary human HUVEC with PBMC; actives raise or lower the signal
How it was run: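 Human umbilical vein endothelial cells co-cultured with PBMC were dosed with compound. Cell-surface CD142 was measured by ELISA 24 h later. Activity was fitted bidirectionally against DMSO, with SRB total-protein staining in parallel cultures for cytotoxicity.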

[12] = read-out: Tumor necrosis factor (Homo sapiens) (UniProt P01375); assay: BSK_LPS_TNFa: BioMAP Diversity Plus: LPS Assay for Tumour Necrosis Factor alpha (TNFa) Biomarker Activity (AID 2283085); conditions: primary human HUVEC with PBMC; actives raise or lower the signal
How it was run: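 Cells (umbilical vein endothelium plus peripheral blood mononuclear cells) were dosed with chemical, incubated 24 h, then TNFa was quantified by ELISA; values derive from bidirectional fitting with DMSO as baseline.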

[13] = read-out: Vascular cell adhesion molecule 1 (VCAM1), VCAM1 (gene 7412); assay: BSK_LPS_VCAM1: BioMAP Diversity Plus: LPS Assay for Vascular cell adhesion molecule 1 (VCAM1) Biomarker Activity (AID 2283086); conditions: primary human HUVEC with PBMC; actives raise or lower the signal
How it was run: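 Cells are dosed in an LPS-stimulated endothelial/mononuclear co-culture and, after 24 h, VCAM-1 is quantified by ELISA. Activity in either direction is fitted relative to the DMSO negative control.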

CD38, CD38 (gene 952) = assay: BSK_SAg_CD38: BioMAP Diversity Plus: SAg Assay for CD38 Biomarker Activity (AID 2283087); conditions: primary human HUVEC with PBMC; actives raise or lower the signal
How it was run: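 CD38 quantified by ELISA (fluorescence) in a superantigen-activated endothelial cell–PBMC co-culture at 24 h post-dose. Activity fitted in both directions relative to DMSO; parallel SRB and Alamar Blue cytotoxicity read-outs.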

CD40, CD40 (gene 958) [14] = assay: BSK_SAg_CD40: BioMAP Diversity Plus: SAg Assay for CD40 Biomarker Activity (AID 2283088); conditions: primary human HUVEC with PBMC; actives raise or lower the signal
How it was run: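 HUVEC plus PBMC co-culture, superantigen-activated, with CD40 read by ELISA 24 h after dosing. Curves fitted in both directions against DMSO. Overt cytotoxicity checked by parallel SRB total-protein staining.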

CD69, CD69 (gene 969) = assay: BSK_SAg_CD69: BioMAP Diversity Plus: SAg Assay for CD69 Biomarker Activity (AID 2283089); conditions: primary human HUVEC with PBMC; actives raise or lower the signal;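 on AC50: cell surface CD69 protein quantified by ELISA with fluorescence detection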
How it was run: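 Primary human vascular co-culture (umbilical vein endothelium with peripheral blood mononuclear cells) exposed to test chemical for 24 h. CD69 levels quantified by fluorescence ELISA; DMSO served as negative control for bidirectional fitting.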

[15] = read-out: Monocyte Chemoattractant Protein-1 (MCP1), CCL2 (gene 6347); assay: BSK_SAg_MCP1: BioMAP Diversity Plus: SAg Assay for Monocyte Chemoattractant Protein-1 (MCP1) Biomarker Activity (AID 2283090); conditions: primary human HUVEC with PBMC; actives raise or lower the signal
How it was run: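 Values derive from bidirectional fitting of ELISA-measured MCP1 against DMSO controls. Readings were taken 24 h after dosing human vascular endothelial cells co-cultured with peripheral blood mononuclear cells under superantigen stimulation.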

[16] = read-out: E-selectin (Homo sapiens) (UniProt P16581); assay: BSK_SAg_Eselectin: BioMAP Diversity Plus: SAg Assay for Eselectin Biomarker Activity (AID 2283091); conditions: primary human HUVEC with PBMC; actives raise or lower the signal
How it was run: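 Human umbilical vein endothelial cells co-cultured with peripheral blood mononuclear cells, SAg system. E-selectin is measured by ELISA 24 h after dosing and fitted bidirectionally against DMSO. Cytotoxicity is checked by SRB staining of parallel cultures.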

[17] = read-out: Monokine induced gamma interferon (MIG), CXCL9 (gene 4283); assay: BSK_SAg_MIG: BioMAP Diversity Plus: SAg Assay for Monokine induced gamma interferon (MIG) Biomarker Activity (AID 2283092); conditions: primary human HUVEC with PBMC; actives raise or lower the signal
How it was run: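 Endothelial cells and PBMC were co-cultured, exposed to test chemicals, and sampled 24 h later. MIG was measured by ELISA, and responses were fitted in both directions relative to DMSO.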

[18] = read-out: C-C motif chemokine 2 (Homo sapiens) (UniProt P13500); assay: BSK_KF3CT_MCP1: BioMAP Diversity Plus: KF3CT Assay for Monocyte Chemoattractant Protein 1 (MCP1/CCL2) Biomarker Activity (AID 2283073); conditions: primary human keratinocytes with fibroblasts; actives raise or lower the signal
How it was run: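 Human keratinocyte–foreskin fibroblast co-culture; MCP-1 measured by ELISA 24 h after dosing. Bidirectional fit vs DMSO; cytotoxicity tracked by SRB total protein in parallel cultures.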

Measured: AC50

Tumor necrosis factor (Homo sapiens), sequence (P01375 whole entry, looked up): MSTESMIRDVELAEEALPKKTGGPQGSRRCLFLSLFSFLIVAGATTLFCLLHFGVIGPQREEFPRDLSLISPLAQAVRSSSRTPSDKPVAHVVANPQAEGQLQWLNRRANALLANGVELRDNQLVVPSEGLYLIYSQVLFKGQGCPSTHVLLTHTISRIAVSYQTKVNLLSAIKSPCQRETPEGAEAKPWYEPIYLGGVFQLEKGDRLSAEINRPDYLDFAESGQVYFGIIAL
E-selectin (Homo sapiens), sequence (P16581 whole entry, looked up): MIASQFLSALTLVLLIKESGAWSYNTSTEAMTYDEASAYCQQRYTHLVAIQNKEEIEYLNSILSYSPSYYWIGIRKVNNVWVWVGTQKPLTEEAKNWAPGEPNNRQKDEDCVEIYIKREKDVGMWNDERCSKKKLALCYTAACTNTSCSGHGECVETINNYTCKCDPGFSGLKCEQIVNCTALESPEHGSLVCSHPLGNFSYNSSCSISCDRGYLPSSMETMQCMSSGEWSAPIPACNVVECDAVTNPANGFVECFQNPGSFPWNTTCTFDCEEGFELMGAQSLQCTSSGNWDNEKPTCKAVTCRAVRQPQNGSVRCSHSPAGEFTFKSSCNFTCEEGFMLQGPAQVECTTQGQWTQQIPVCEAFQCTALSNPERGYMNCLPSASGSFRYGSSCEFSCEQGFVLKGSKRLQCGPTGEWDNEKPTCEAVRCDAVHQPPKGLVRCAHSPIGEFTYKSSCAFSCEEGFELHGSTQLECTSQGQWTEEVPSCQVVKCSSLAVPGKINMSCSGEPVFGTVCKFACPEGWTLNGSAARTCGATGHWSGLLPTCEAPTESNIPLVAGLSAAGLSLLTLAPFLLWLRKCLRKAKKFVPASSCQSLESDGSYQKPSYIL

CNC(C)=O
not listed: [18]
inactive: all other assays above

CCOC(N)=O
not listed: CD38, CD38 (gene 952)
inactive: all other assays above

O=S(=O)(O)c1ccc(N=Nc2c(O)ccc3cc(S(=O)(=O)O)ccc23)cc1
not listed: CD38, CD38 (gene 952)
inactive: all other assays above

C[Si](C)(C)C(F)(F)C(F)(F)C(F)(F)F
not listed: CD38, CD38 (gene 952)
inactive: all other assays above

FC(F)(F)COC(OCC(F)(F)F)OCC(F)(F)F
not listed: CD38, CD38 (gene 952)
inactive: all other assays above

CCCCOC(=O)c1ccccc1
not listed: [18]
inactive: all other assays above

Cc1nccn1-c1ccc(Sc2cccc(C3(C(N)=O)CCOCC3)c2)cc1
active: [1] 20 µM | [13] 6.8 µM | CD38, CD38 (gene 952) 5.57 µM | CD40, CD40 (gene 958) [14] 4.56 µM | CD69, CD69 (gene 969) 6.87 µM | [15] 6.58 µM | [16] 8.95 µM
not listed: [18]
inactive: all other assays above

From PubChem BioAssay (EPA / NIEHS)
